Source: PubChem BioAssay (Tox21)
Results filed as inconclusive are left out. Calls of active or inactive are those of the source. Unless noted, calls come from the whole dose curve; as a rule, active = well fitted curve in the direction sought with a large enough effect in the repeat runs; inconclusive = weak or mixed curves; inactive = no such curve, though single readings can be large; an effect the other way counts as inactive or inconclusive.

Columns and labels:
[1] = qHTS assay to identify small molecule agonists of the vitamin D receptor (VDR) signaling pathway - cell viability counter screen (AID 743224); note: series mostly up to about 63 µM; % is set by controls: 0 for no effect and ±100 for the full control effect; nearly all actives have a fitted effect of over 50% in size
How it was run: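 Compounds were pin-transferred onto VDR-bla cells plated 4 h earlier; following 16 h incubation at 37C, cell viability was quantified by CellTiter-Glo luminescence after 30 min at room temperature.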

[2] = qHTS assay to identify small molecule antagonists of the vitamin D receptor (VDR) signaling pathway - cell viability counter screen (AID 743225); note: % is set by controls: 0 for no effect and ±100 for the full control effect; nearly all actives have a fitted effect of over 50% in size
How it was run: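 In this counter screen, VDR-bla HEK 293T cells receive test compound plus 3 nM final calcitriol for 16 h at 37C. Room-temperature steps of 2 h with the beta-lactamase substrate, then 30 min with CellTiter-Glo, precede the luminescence read.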

[3] = qHTS assay to identify small molecule agonists of the NFkB signaling pathway - cell viability counter screen (AID 1159515; calls by dose curve; note: series mostly up to about 61 µM; % is set by controls: 0 for no effect and ±100 for the full control effect; nearly all actives have a fitted effect of over 55% in size)
How it was run: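 Parallel cytotoxicity counter screen in ME-180 cells carrying an NFkB-response-element beta-lactamase reporter, 2,000 cells/well. Compound exposure lasted 5 hr at 37 C, 5% CO2. Cell viability was quantified by CellTiter-Glo luminescence.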

[4] = qHTS assay to identify small molecule agonists of the endoplasmic reticulum stress response signaling pathway (AID 1159516; active = well fitted activation curve with a large enough effect in the signal ratio in the repeat runs, not every such curve was filed as active; the % refers to the signal ratio; note: % is set by controls: 0 for no effect and ±100 for the full control effect)
How it was run: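 Using a HeLa line with an ESRE-driven beta-lactamase gene, agonist activity was measured by FRET substrate fluorescence (460 and 530 nm emission) after cells were treated with compounds for 5 hr at 37 C and 5% CO2.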

[5] = qHTS assay to identify small molecule agonists of the endoplasmic reticulum stress response signaling pathway - cell viability counter screen (AID 1159517; calls by dose curve;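 note: HeLa cells carrying an ER stress response element beta-lactamase reporter; series mostly up to about 61 µM; % is set by controls: 0 for no effect and ±100 for the full control effect; nearly all actives have a fitted effect of over 50% in size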)
How it was run: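 Cpd-treated ESRE-bla HeLa (5 hr, 37 C) → LiveBLAzer 2 hr RT → CellTiter-Glo 30 min RT → luminescence.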

[6] = qHTS assay to identify small molecule antagonists of the retinoid-related orphan receptor gamma (ROR-gamma) signaling pathway - cell viability counter screen (AID 1159520); note: % is set by controls: 0 for no effect and ±100 for the full control effect; nearly all actives have a fitted effect of over 50% in size
How it was run: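 Tet-on ROR gamma CHO cells (1,000/well) were plated 4 hr, given compounds in DMSO for 2 hr at 37 C, then induced with 1 uM final doxycycline for 16 hr. Viability was read as ATP by CellTiter-Glo luminescence after 30 min.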

[7] = target: Nuclear receptor ROR-gamma (Homo sapiens) (UniProt P51449); assay: qHTS assay to identify small molecule antagonists of the retinoid-related orphan receptor gamma (ROR-gamma) signaling pathway (AID 1159521)
How it was run: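 Screening format: cell-based luciferase reporter in CHO cells with doxycycline-inducible RORγ. Compound pre-exposure lasts 2 h, doxycycline is 1 uM final, induction runs 16 h at 37 C, and ONE-Glo luminescence is read.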

[8] = qHTS assay to identify small molecule agonists of the AP-1 signaling pathway - cell viability counter screen (AID 1159525; calls by dose curve; note: nearly all actives have a fitted effect of over 55% in size)
How it was run: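 Each titration point was normalised to DMSO and tetra n-octyl ammonium bromide controls. The read was Cell Titer Glo luminescence after 30 min at RT, following 5 h compound exposure of ME-180 AP-1-bla cells at 37 °C.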

[9] = qHTS assay to identify small molecule agonists of the AP-1 signaling pathway (AID 1159526; calls by dose curve; note: % is set by controls: 0 for no effect and ±100 for the full control effect)
[10] = target: Retinoic acid receptor RXR-alpha (Homo sapiens) (UniProt P19793); assay: qHTS assay to identify small molecule agonists of the RXR signaling pathway (AID 1159527; calls by dose curve; note: % is set by controls: 0 for no effect and ±100 for the full control effect; nearly all actives have a fitted effect of over 35% in size)
How it was run: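 Fluorescence ratio readout (460 vs 530 nm) from GeneBLAzer RXR-alpha HEK 293T cells after 16 hr compound treatment; cells seeded 5 hr beforehand in low-serum, charcoal-stripped medium.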

[11] = qHTS assay to identify small molecule agonists of the RXR signaling pathway - cell viability counter screen (AID 1159529)
How it was run: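 Viability read-out for the RXR-alpha agonist qHTS: luminescent CellTiter-Glo signal after 30 min at RT. HEK 293T bla reporter cells, 2% charcoal-stripped FBS, 16 hr compound incubation; tetraoctyl ammonium bromide as cytotoxic control.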

[12] = qHTS assay to identify small molecule antagonists of the retinoid acid receptor (RAR) signaling pathway - cell viability counter screen (AID 1159551); note: % is set by controls: 0 for no effect and ±100 for the full control effect; nearly all actives have a fitted effect of over 35% in size
How it was run: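 ATP-based viability, C3RL4 cells, 6 h at 37 C with 1 uM final retinol co-added after compound; luminescence read 30 min post CellTiter-Glo, RT.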

[13] = qHTS assay to identify small molecule antagonists of the retinoic acid receptor (RAR) signaling pathway (AID 1159552)
How it was run: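 Using a RARE-driven luciferase construct in C3RL4 cells, retinol at 1 uM final provided the agonist stimulus while compounds were co-applied. After 6 hours at 37 C, luminescence was recorded to flag inhibitors of retinol signaling.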

[14] = qHTS assay to identify small molecule agonists of the retinoic acid receptor (RAR) signaling pathway (AID 1159553); note: potency is the fitted concentration of half-maximal effect
How it was run: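 Quantitative high-throughput format: the Tox21 10K library was tested on C3RL4 RARE-luciferase cells for 6 hr at 37 C and 5% CO2, with luminescence measured after a 30 min room-temperature reagent step.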

[15] = qHTS assay to identify small molecule antagonists of the estrogen related receptor (ERR) signaling pathway - cell viability counter screen (AID 1224818);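 note: series mostly up to about 46 µM; viability measured after 17.5 h of compound exposure; % is set by controls: 0 for no effect and ±100 for the full control effect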
How it was run: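 Quantitative high-throughput viability counter screen in ERR cells. Compounds (DMSO) incubated 17.5 h at 37 C; read-out was CellTiter-Fluor fluorescence.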

[16] = qHTS assay to identify small molecule antagonists of the estrogen related receptor signaling pathway with the pleiotropic PPARgamma coactivator (PGC) cell viability counter screen (AID 1224822; note: series mostly up to about 46 µM; % is set by controls: 0 for no effect and ±100 for the full control effect)
How it was run: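 Cytotoxicity in the PGC/ERR cell line is assessed with CellTiter-Fluor, read as fluorescence intensity 30 min after reagent addition, following 17.5 h compound treatment at 37 C.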

Chain of Retinoic acid receptor RXR-alpha (Homo sapiens) (P19793 whole entry, looked up): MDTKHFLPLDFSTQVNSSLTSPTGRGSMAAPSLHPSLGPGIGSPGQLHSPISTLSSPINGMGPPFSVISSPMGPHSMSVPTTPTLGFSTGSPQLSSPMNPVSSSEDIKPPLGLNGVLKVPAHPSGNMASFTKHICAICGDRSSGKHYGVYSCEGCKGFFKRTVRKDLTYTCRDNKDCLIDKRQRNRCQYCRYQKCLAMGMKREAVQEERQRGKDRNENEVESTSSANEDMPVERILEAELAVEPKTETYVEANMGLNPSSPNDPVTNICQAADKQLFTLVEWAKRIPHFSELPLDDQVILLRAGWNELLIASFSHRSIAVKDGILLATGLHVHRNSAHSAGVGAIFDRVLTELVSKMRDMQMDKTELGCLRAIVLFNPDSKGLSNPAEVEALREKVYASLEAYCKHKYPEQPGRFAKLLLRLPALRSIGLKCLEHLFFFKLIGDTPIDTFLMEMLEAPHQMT

O=C1CCCCCCCCCCCCCCO1
inactive: outcome [1] | outcome [2] | outcome [3] | outcome [4] | outcome [5] | outcome [6] | Potency [7] | outcome [8] | outcome [9] | Potency [10] | Potency [11] | outcome [12] | Potency [13] | Potency [14]

Cc1ccc(C(=O)c2ccccc2)cc1
inactive: outcome [1] | outcome [2] | outcome [3] | outcome [4] | outcome [5] | outcome [6] | Potency [7] | outcome [8] | outcome [9] | Potency [10] | Potency [11] | outcome [12] | Potency [13]

CC(C)CCCO
inactive: outcome [1] | outcome [2] | outcome [3] | outcome [4] | outcome [5] | outcome [6] | Potency [7] | outcome [8] | outcome [9] | Potency [10] | Potency [11] | outcome [12] | Potency [14]

CCCC(C)C(=O)OCC (stereo not given)
inactive: outcome [1] | outcome [3] | outcome [4] | outcome [5] | outcome [6] | Potency [7] | outcome [8] | outcome [9] | Potency [10] | Potency [11] | outcome [12] | Potency [13]

CN1CCN(c2cc3c(nn2)Oc2ccccc2N3C)CC1
active: Potency [14] 5.8 µM
inactive: outcome [1] | outcome [3] | outcome [4] | outcome [5] | activity, negative = cytotoxicity [6] 0.179% [at 19 µM] | activity change, negative = inhibition [7] 55.1% [at 19 µM] | viability change, negative = cytotoxic [8] 4.25% [at 15.8 µM] | activation [9] 0.803% [at 15.8 µM] | activation [10] 10.7% [at 15.8 µM] | activity change, negative = cytotoxicity [11] 1.18% [at 15.8 µM] | activity change, negative = cytotoxicity [12] 0.0499% [at 19 µM] | activity, negative = inhibition [13] 162% [at 19 µM]

O=C1c2ccccc2C(=O)c2cc(O)ccc21
inactive: outcome [1] | outcome [2] | outcome [3] | outcome [4] | outcome [5] | outcome [6] | Potency [7] | outcome [8] | outcome [9] | Potency [10] | Potency [11] | outcome [12] | Potency [13]
active: Potency [14] 17.2 µM

CC(C)(C)OC(=O)c1cccc(N)c1
inactive: outcome [1] | outcome [2] | outcome [3] | outcome [4] | outcome [5] | outcome [6] | Potency [7] | outcome [8] | outcome [9] | Potency [10] | Potency [11] | outcome [12] | Potency [13]

C=C(C)C(=O)OCCOCCOCCOCCOC(=O)C(=C)C
inactive: outcome [1] | outcome [2] | outcome [3] | outcome [4] | outcome [5] | outcome [6] | Potency [7] | outcome [8] | outcome [9] | Potency [10] | Potency [11] | outcome [12] | Potency [13]

CN(C)C(=O)Oc1cccc([N+](C)(C)C)c1
inactive: outcome [1] | outcome [2] | outcome [3] | outcome [4] | outcome [5] | outcome [6] | Potency [7] | outcome [8] | outcome [9] | Potency [10] | Potency [11] | outcome [12] | Potency [14] | outcome [15] | outcome [16]
